From ChEMBL document CHEMBL4513216, “Probing the Open Global Health Chemical Diversity Library for Multistage-Active Starting Points for Next-Generation Antimalarials” (ACS Infect Dis, 2020)
Among all 69,000 compounds or so, about 8,600 (12%) showed an effect of 50% or more. For the sample, strong results were picked, then their nearest neighbours and some compounds at random.

Test system: Plasmodium berghei
Test: Screen against P. berghei liver stage (PbLuc), transformed with Luciferase, at 10uM
Format: functional, HepG2
Conditions: tested at 10 uM

| SMILES | INHIBITION [%] |
| --- | --- |
| Cc1cc(C(=O)N2CCC(O)(Cn3c(C)cc4ccncc43)CC2)on1 | 9.05 |
| Cn1cnc(S(=O)(=O)N2C[C@H]3CC[C@@H](C2)N(Cc2ccccn2)C3)c1 | 20.9 |
| Cn1ccc(CN2CC(Cc3nccc4cc[nH]c34)C2)n1 | 41.5 |
| Cc1noc(C)c1C(=O)NCc1ccnc(OCC(F)(F)F)c1 | 63.6 |
| COc1cc(-c2nccn2CCn2cccn2)cc2c1OCO2 | 9.56 |
| CC(C(=O)N1CCCCC1)N1CCN(c2nccs2)CC1 (stereo not drawn) | 41.3 |
| CN(C)C(=O)c1cn[nH]c1C1CCCN1Cc1nccn1C (stereo not drawn) | 55.8 |
| Cc1ccc(O)c(C(=O)N2CCCC2CC(=O)c2cnn(C)c2)c1 (stereo not drawn) | 50.2 |
| COc1ncccc1CNC(=O)Nc1ccc(N(C)C)nc1 | 15.6 |
| c1ccc(COC[C@H]2CC[C@H]3[C@H](CCN3c3ncccn3)O2)nc1 | 26.4 |
| Cc1cc(NCCCNc2cccnc2)n2nc(C)c(C)c2n1 | 3.945 |
| CCc1noc(CC)c1CNC(=O)Nc1ccc2[nH]nnc2c1 | 27.2 |
| Cc1cccc(OCC(O)CNCc2c(C)nn(C)c2N(C)C)c1 (stereo not drawn) | -45.2 |
| CCC(CNS(=O)(=O)c1cccc(C(=O)OC)c1)N1CCCC1 (stereo not drawn) | -39.2 |
| CS(=O)(=O)N1CCc2c(cccc2NC(=O)Nc2ccccn2)C1 | 19.2 |
| CN(C)[C@H]1CCCCN(C(=O)c2cccc(-c3cccc(F)c3)c2)C1 | 60.4 |
| Cc1cc(N2CCCC2c2nccnc2C)ncn1 (stereo not drawn) | 26.8 |
| CCN1CCC(CC(=O)NCCc2nc(N)cc(O)n2)CC1 | 0.348 |
| O=C(c1cccnc1)N1CCC2(CCN(C(=O)c3ccco3)CC2)C1 | 59.3 |
| CCOc1ccnc(N2CCN(C(=O)c3ccn(C)c(=O)c3)CC2)n1 | 4.71 |
| CCN(C)c1ncnc2c1CCN(Cc1ccncc1)CC2 | 38.3 |
| CCOC(=O)C1(NC(=O)CCNc2cc(C)ccc2OC)CCCCC1 | -7.77 |
| CC(C)Cn1cncc1-c1nc2c([nH]1)CCCNC2=O | -21.8 |

| SMILES | INHIBITION [%] |
| --- | --- |
| Cc1cc(-c2ccc(=O)n(C3CCN(S(=O)(=O)N(C)C)CC3)n2)c(C)o1 | -25.3 |
| Cc1ocnc1C(=O)N1CCC2(CC1)c1nc[nH]c1CCN2CC(C)C | 47.4 |
| Cn1cccc1C(=O)N1CCCC2(CCN(CCN3CCCC3)C2=O)C1 (stereo not drawn) | -14.9 |
| O=C(C1CCC1)N1CCCC(c2cccc(-n3ccnc3)n2)C1 (stereo not drawn) | 29.3 |
| Fc1cnc(N2CCCC3(CCN(Cc4ccsc4)C3)C2)nc1 (stereo not drawn) | 43.8 |
| CC(C)CCNC(=O)C1CCN(c2ccc3nnc(C(C)C)n3n2)CC1 | 21 |
| O=C(NCCNc1ccccn1)Nc1cc(C(F)(F)F)c[nH]c1=O | 7.4 |
| COCCOc1cccc(C(=O)N2CCCC(n3ccnc3)C2)c1 (stereo not drawn) | 33.7 |
| Cc1nc(N)sc1C(=O)N1Cc2ccccc2OC2(CCOCC2)C1 | 61.7 |
| CC(C)N(CCO)C(=O)C1CCC(=O)N(CCc2ccc(Cl)cc2)C1 (stereo not drawn) | 26.6 |
| Cn1c2c(ccc1=O)CC(Nc1ncc(F)cn1)CC2 (stereo not drawn) | -89 |
| CC(C)c1cc(C(=O)N[C@@H]2CC[C@@H](Oc3ccccc3)[C@@H]2O)on1 | -10.955 |
| CN(C)c1cc(CNc2cncc(-n3cccn3)n2)ccn1 | -6.14 |
| CCC(CNC1CCN(C(=O)N(C)C)CC1)Oc1ccccc1C (stereo not drawn) | 18.2 |
| COCCNc1ncc(-c2onc(C)c2C)c(-c2ccco2)n1 | 31.85 |
| Cc1n[nH]c(C)c1S(=O)(=O)N1CCC(Oc2ccccc2F)CC1 | 1.62 |
| CSCCCN1CC[C@@]2(O)CCN(c3ncccn3)C[C@H]2C1 | 38.3 |
| CC(Nc1nccc(CCC(F)(F)F)n1)c1nc(-c2ccncc2)no1 (stereo not drawn) | 50.4 |
| COCCOCC(=O)Nc1ccc(F)cc1C | 55.4 |
| Cn1ncc(NCc2cccc(OCC(F)(F)F)c2)c(Cl)c1=O | 99.6 |
| CSc1ccc(C(=O)N2CC(=O)N(Cc3cccs3)CC(O)C2)cc1 (stereo not drawn) | 19.2 |
| Cc1nc(CNC(=O)c2cc(COc3ccccc3F)[nH]n2)n[nH]1 | 17 |
| CSc1ccc(CN(CCO)Cc2nccn2C)cc1 | 43.9 |

| SMILES | INHIBITION [%] |
| --- | --- |
| COCCN(Cc1ccoc1)C(=O)c1ccccc1OC | 28.4 |
| CCOC(=O)c1cnn(C2CCN(C(=O)CCC(C)C)CC2)c1N | 38.3 |
| CCS(=O)(=O)N1CCc2onc(COc3ccccn3)c2C1 | 3.88 |
| COc1ccc(C)cc1CCNS(C)(=O)=O | -18 |
| Cn1ccc(NC(=O)CN2C[C@@H]3CC[C@H]2CN(Cc2ccccn2)C3)n1 | 45.8 |
| Cc1c(C(=O)N2CCSCC2)sc2nc(C(F)(F)F)ccc12 | 14.9 |
| O=C(O)C1(Cc2ccc(Cl)cc2)CCN(c2ncccc2F)CC1 | 52 |
| Cn1nccc1NC(=O)Cn1ccc(-c2ccc3c(c2)OCO3)n1 | 43.4 |
| CCc1nc2n(n1)CC(NCc1cnc(N(CC)CC)s1)CC2 (stereo not drawn) | 30.5 |
| Fc1cnc(N2CC[C@@H]3CN(Cc4ccncc4)CCO[C@@H]3C2)nc1 | 8.85 |
| N#Cc1cc2c(nc1SCc1cc(O)nc(O)n1)CCCCC2 | 66.4 |
| Cc1ccc(C2CSCCN2C(=O)c2cnsn2)o1 (stereo not drawn) | 8.46 |
| Cc1ccnc(NC(=O)c2ccc(F)c(S(=O)(=O)NC3CC3)c2)c1 | -25.4 |
| Cc1nc(CN2CC3(CCN(c4nccs4)C3)CC2=O)cs1 (stereo not drawn) | -3.52 |
| CCC(C)Oc1ccc(CNCCNC(C)=O)cc1OC (stereo not drawn) | 40.7 |
| CC(C)CC(=O)N1CC[C@@H]2CN(Cc3cccnc3)S(=O)(=O)[C@@H]2CC1 | 42.1 |
| CCCc1nnc(NCCc2noc(C3CCCC3)n2)o1 | 22.5 |
| CN(C)Cc1ccnc(C2CCCN2Cc2cc[nH]n2)n1 (stereo not drawn) | 29.6 |
| Cc1csc(CN2CCC3(CC2)COC(COc2ccccn2)C3)n1 (stereo not drawn) | 47.5 |
| COc1ccc(OCc2nc(C(=O)N3CC[C@H](O)[C@@H](O)C3)co2)cc1 | -38.2 |
| CC(C)Cc1noc(C2CCCCN2C(=O)CCc2cnn(C)c2)n1 (stereo not drawn) | 32.2 |
| O=C(c1ccco1)N1CCO[C@@H]2CNC[C@@H]21 | 22.2 |
